Activity calls are given as the source filed them. Rule for the calls: active = hit-call score of the fitted dose curve at least 0.9, where 1 is the maximum; inactive = score below 0.9.
Read-out: Interleukin-8 (IL8), CXCL8 (gene 3576)
Experiment: BSK_LPS_IL8: BioMAP Diversity Plus: LPS Assay for Interleukin-8 (IL8) Biomarker Activity (AID 2283078)
Settings: primary human HUVEC with PBMC; actives raise or lower the signal
Method: BSK_LPS is a cell-based, multiplexed-readout assay that uses umbilical vein endothelium and peripheral blood mononuclear cells, a human vascular primary cell co-culture, with measurements taken at 24 hours after chemical dosing in a 96-well plate.BSK_LPS_IL8 is an assay component measured in the BSK_LPS assay. It measures IL-8 antibody related to regulation of gene expression using ELISA technology.Data from the assay component BSK_LPS_IL8 was analyzed into 1 assay endpoint. This assay endpoint, BSK_LPS_IL8, was analyzed with bidirectional fitting relative to DMSO as the negative control and baseline of activity. Using a type of binding reporter, gain or loss-of-signal activity can be used to understand changes in the signaling as they relate to the gene CXCL8. Furthermore, this assay endpoint can be referred to as a primary readout, because this assay has produced multiple assay endpoints where this one serves a signaling function. To generalize the intended target to other relatable targets, this assay endpoint is annotated to the cytokine intended target family, where the subfamily is interleukins.
The levels of cell surface (or secreted, indicated by the prefix "s") biomarker endpoints were measured by ELISA. Overt cytotoxicity to cells in confluent adherent cultures (all systems other than the BT system) was assessed by measuring total protein levels using sulforhodamine B (SRB) staining in parallel cultures at the time of biomarker measurements, indicated as SRB endpoints. For proliferation assays for adherent cell types, individual cell types are cultured at sub-confluence and relative cell numbers quantified by SRB staining at time points optimized for each system (48 h: 3C and CASM3C systems; 72 h: BT and HDF3CGF systems; 96 h: SAg system). SRB was performed by staining cells with 0.1% SRB after fixation with 10% TCA and reading wells at 560 nm.Viability and proliferation of PBMC (T cells) was quantified by Alamar Blue reduction for the SAg and BT systems. For PBMC viability (referred to as PBMC Cytotoxicity within the assay endpoint names), cells were plated (75,000/well in a 96-well plate) and then chemical samples added for 1 h before addition of activators, SEB and TSST-1 (20 ng/mL final concentration each). Cells were incubated for 90 h. Then, Alamar Blue (20 uL/well) (Invitrogen, Cat DAL1100) was added for 6 h, and the plates were read with a fluorescence microplate reader at 546/580 nm (excitation/emission). For PBMC proliferation, cells were plated and activated as above but incubated for only 16 h prior to addition of Alamar Blue. Plates were read after 6 h.

outcome, inactive:
COCCOCCOCCOC, CC(C)CC(C)(O)C#CC(C)(O)CC(C)C (stereo not given), CCOC(=O)CC(CC(=O)OCC)(OC(C)=O)C(=O)OCC, O=C1CCC(N2C(=O)c3ccccc3C2=O)C(=O)N1 (stereo not given), C[C@](N)(Cc1ccc(O)c(O)c1)C(=O)O, Cc1ccc(O)cc1, CC[C@H]1CC[C@H](NCc2cc3c(cc2OC)[C@H]2C[C@H]2C(=O)N3C)[C@H](c2ccccc2)N1, CCCCCCCCCCCCc1ccccc1, CCCN(C1CCN(C(=O)C2CCNCC2)CC1)[C@@H]1CCc2ccc(OC)cc2C1, C=CC(=C)CCC=C(C)C, CC1=CC(=O)CC(C)(C)C1, CC1(C)C(=O)N(Br)C(=O)N1Br, COC(=O)c1ccccc1O, COC(=O)CC(=O)OC, COCCOc1cc2cc(C(=O)NC3CCN(C(C)C)CC3)n(CC(=O)Nc3ccc(Cl)cn3)c2cn1, C1N2CN3CN1CN(C2)C3, Cc1ccc(N)cc1O, O=C(O)c1cc(N=Nc2ccc(S(=O)(=O)Nc3ccccn3)cc2)ccc1O, CCCCCCCCO, Nc1cccc(N)c1, CCCCC(CC)COC(=O)c1ccc(C(=O)OCC(CC)CCCC)cc1 (stereo not given), Cc1ccc(C)c(O)c1, CC(C)CCCCCCOC(=O)c1ccc(C(=O)OCCCCCCC(C)C)c(C(=O)OCCCCCCC(C)C)c1, COc1cccc(-c2ccc(/C=C\CN3CCCCCC3)cc2Cl)c1, CC(C)=CCC/C(C)=C/CO, NC(=O)NO, CCN(C(=O)c1cc(C)cc(OC[C@H](C)Nc2ccncc2)c1)C(C)C, O=C(O)c1cccc(Oc2ccccc2)c1, CC(C)CCCCCCCOC(=O)CCCCC(=O)OCCCCCCCC(C)C, Cn1c(=O)c2c(ncn2C)n(C)c1=O, Nc1nc2ncc(CNc3ccc(C(=O)N[C@@H](CCC(=O)O)C(=O)O)cc3)nc2c(=O)[nH]1

AC50, active:
CCOc1cccc(-n2cc(C(=O)N3CCN(c4cc(C(=O)O)c5ccccc5c4)CC3)nc2-c2ccc(C)cc2)c1 27.2 µM, CNS(=O)(=O)c1cc(C(=O)N2CCC(CCN3C4CCC3CC(n3c(C)nc5ccccc53)C4)(c3cccc(F)c3)CC2)c(Cl)cc1F (stereo not given) 20 µM, COc1ccc2sc(C(=O)Nc3nnn[nH]3)c(OC(C)C)c2c1 28.5 µM, CCCCCCc1ccc(O)cc1O 29.6 µM, Clc1nc(Cl)c(Cl)c(Cl)c1Cl 32.7 µM, O=C(O)c1cccc(N(Cc2cccnc2)c2ccc(OC(F)F)c(OC(F)F)c2)c1 9.79 µM, Cn1c(=O)cc(Oc2ccc(F)cc2F)c2cnc(NCC(C)(C)O)nc21 2.9 µM, Nc1ccc(Nc2ccccc2)cc1 11.2 µM, Fc1ccccc1[C@@H](F)COC1CCC(Nc2ncnc3[nH]ncc23)CC1 (stereo not given in full) 28.9 µM

From PubChem BioAssay (EPA / NIEHS)
